The record followed here is PubChem BioAssay (NCATS).

The subject of assay [1] is Zika virus NS2B-NS3 protease (unlinked complex). Put plainly: Primary screen GU Rhodamine qHTS for Zika virus inhibitors: Unlinked NS2B-NS3 protease assay (AID 1347159). Further: nearly all actives have a fitted effect of over 60% in size. Further: potency means the concentration at half of the fitted maximal effect. In a few lines: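 A qHTS format was used, with compound concentrations ranging up to 114 microM. Each compound was preincubated with 25 nM NS2B-NS3 protease, and the substrate was then added at 1.5 microM. Curves were fitted with a 4-parameter Hill model.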

Assay [2] relates to Zika virus NS2B-NS3 protease (linked construct). Put plainly: Primary screen NINDS Rhodamine qHTS for Zika virus inhibitors (AID 1347160). Further: nearly all actives have a fitted effect of over 55% in size. Further: potency means the concentration at half of the fitted maximal effect. In a few lines: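 Kinetic fluorescence (Ex 480 nm, Em 540 nm) over 15 min with 1.5 microM Rhodamine110 peptide and 25 nM linked protease.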
A short description of assay [3]: Confirmatory screen NINDS Rhodamine qHTS for Zika virus inhibitors (AID 1347161).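 Further: purified Zika NS2B-NS3 protease with linked NS2B cofactor domain and Rhodamine110 peptide substrate; series mostly up to about 110 µM; nearly all actives have a fitted effect of over 60% in size.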 The method, boiled down: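 Each compound, titrated, sat 15 min with 25 nM linked protease before 1.5 microM Rhodamine110 substrate went in. Fluorescence gain over the next 15 min, in pH 8.0 Tris with Tween 20, gave Hill-fitted curves.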

Each structure is given as a SMILES string. Inconclusive results are not listed. Entries that show only a call come without a potency. Activity calls are given as the source filed them. The call rests on the fitted dose curve; in most records, active means well fitted inhibition curve with a large enough effect; inconclusive means small, poorly fitted or top-dose-only effect; inactive means no such curve, though single readings can be large or run the other way.

As to `COC(=O)[C@@H](O)[C@H]1[C@@]2(C)CC3(O)[C@@H](C(=O)[C@H]2O)[C@]24O[C@]25CC(=O)O[C@@H](c2ccoc2)[C@]5(C)CCC4[C@]13C` (stereo partly drawn), the Potency entry in assay [1] and in assay [2] was “inactive” each time.

For the molecule `CC(C)(C)NS(=O)(=O)c1cncc(-c2cc(F)c3nc(N)nn3c2)c1`, the Potency entry in assay [1] and in assay [2] was “inactive” in each case.

In the case of `C=C1CC23CC1CCC2C12OC(=O)C(C)(CCC1O)C2C3C(=O)O` (stereo not drawn), the Potency entry in assay [1] and in assay [2] was “inactive” throughout.

Turning to `COc1c(C)c(OCC(O)C(C)(C)O)cc2c1COC2=O` (stereo not drawn), the Potency entry in assay [1] and in assay [2] was “inactive” in each case.

Consider `C[C@H]1CC[C@@H]2N(C1)C[C@@H]1[C@H]([C@@H](O)[C@H](O)[C@]3(O)[C@H]1C[C@@]14OC5(O)[C@@H](C[C@@H](O)[C@@H]31)[C@]4(C)CC[C@@H]5O)[C@]2(C)O`, for which the Potency result in assay [1] and in assay [2] was “inactive” each time.

Consider `CCOC(=O)C(CCc1ccccc1)NC(C)C(=O)N1C(=O)N(C)CC1C(=O)O` (stereo not drawn), for which the Potency entry in assay [1] and in assay [2] was “inactive” in each case.

In the case of `CC(C)=CCC/C(C)=C/CCC1(C)Oc2c(c(O)cc3c2CN(C(CCC(=O)O)C(=O)O)C3=O)CC1O` (stereo not drawn), the Potency entry in assay [2] is “inactive”.

On to `N[C@H]1Cc2ccccc2N(O)C1=O`, for which the Potency result in assay [2] is “inactive”.

In the case of `CCN1CCN(Cc2ccc(NC(=O)c3ccc(C)c(NC(=O)c4cncc(-c5cccs5)c4)c3)cc2C(F)(F)F)CC1`, the Potency entry in assay [1] and in assay [2] was “inactive” each time.

Regarding `CC(O)CO[C@@H]1O[C@H](CO)[C@@H](O)[C@H](O)[C@H]1O` (stereo partly drawn), the Potency entry in assay [1] and in assay [2] was “inactive” each time.

With `COC(=O)C(C)C1CCC2(C)C(=O)C=CC(C)(O)C2C1O` (stereo not drawn), the Potency entry in assay [2] was “inactive”.

As for `CC(C)CCC[C@@H](C)[C@H]1CC[C@H]2[C@@H]3CC(=O)[C@H]4C[C@@H](O)CC[C@]4(C)[C@H]3CC[C@]12C`, in assay [2], the Potency entry was “inactive”.

As for `CC(=O)NC1=NN(C(C)=O)C(C)(c2ccccc2)S1` (stereo not drawn), the Potency entry in assay [1] and in assay [2] was “inactive” throughout.

As for `O=C(c1ccccc1)c1ccc2nc(NC(=O)c3csc(C4CCN(c5ncnc6ccsc56)CC4)n3)[nH]c2c1`, in assay [2], the Potency result was “inactive”.

Take `CC(C)CC1NC(=O)C(C)NC(=O)C(CC(C)C)OC(=O)CCCNC1=O` (stereo not drawn): the Potency entry in assay [1] and in assay [2] was “inactive” each time.

As to `CC1(C)CC2C=C(C(=O)O)C3COC(=O)C(O)(CO)C23C1` (stereo not drawn), the Potency entry in assay [1] and in assay [2] was “inactive” in each case.

Consider `CCNCc1nc2c(N)nc3ccccc3c2n1CC(C)(C)O`, for which the Potency result in assay [1] and in assay [2] was “inactive” throughout.

`CCCCc1ccc(C(=O)Nc2cc(-c3ccc(Cl)cc3)nn2-c2ccc(Cl)cc2)cc1`: the Potency in assay [1] was 39.8 µM (active). The Potency result in assay [2] and in assay [3] was “inactive” throughout.

With `C=C(CO[C@@H]1O[C@H](CO[C@@H]2OC[C@](O)(CO)[C@H]2O)[C@@H](O)[C@H](O)[C@H]1O)C1Cc2cc(C(C)=O)ccc2O1` (stereo partly drawn), the Potency result in assay [2] is “inactive”.

With `CC(=O)OC[C@]12[C@H](OC(C)=O)C(=O)[C@@H]3[C@@H](OC(C)=O)[C@@]14O[C@@]3(C)COC(=O)c1cccnc1[C@@H](C)[C@H](C)C(=O)O[C@@H]([C@H](O)[C@@H]2OC(C)=O)[C@]4(C)O`, the Potency entry in assay [1] and in assay [2] was “inactive” in each case.

In the case of `CN1c2ccccc2C(=O)N2CCC3c4ccccc4NC3C21` (stereo not drawn), in assay [2], the Potency result is “inactive”.

Turning to `Cc1noc(=O)c2ccc(NC(=O)C(O)(CC(C)(C)c3cccc4c3OCC4)C(F)(F)F)cc12` (stereo not drawn), the Potency result in assay [2] was “inactive”.

Turning to `C=CC(C)(C)c1[nH]c2ccccc2c1C[C@@H]1NC(=O)[C@H](Cc2c[nH]c3ccccc23)NC1=O`, the Potency entry in assay [1] and in assay [2] was “inactive” throughout.

Consider `CNS(=O)(=O)CC1CCC(N(C)c2ncnc3[nH]ccc23)CC1` (stereo not drawn), for which the Potency entry in assay [1] and in assay [2] was “inactive” in each case.

For `Oc1ccc(CNc2ccccc2F)c2cccnc12`, the Potency entry in assay [1] and in assay [2] was “inactive” each time.

`CN(C)CC1CCOC1(c1ccccc1)c1ccccc1` (stereo not drawn): in assay [2], the Potency entry is “inactive”.

Take `CC(C)c1cc(CNc2nc(Nc3cc(C4CC4)[nH]n3)cc(N3CCN(C)CC3)n2)on1`: the Potency result in assay [1] and in assay [2] was “inactive” in each case.

Regarding `C/C1=C\CCC2=C[C@@H](OC2=O)c2c(C)coc2C1`, in assay [2], the Potency entry is “inactive”.

Turning to `CC(C)(C)CCN1C[C@@H]2C(CNC(=O)c3cc(Cl)cc(Cl)c3)[C@@H]2C1` (stereo partly drawn), the Potency entry in assay [1] and in assay [2] was “inactive” throughout.

In the case of `CN(C)CCCCC(=O)Nc1ccc(NC(=S)NC(=O)c2ccc(C(C)(C)C)cc2)cc1`, the Potency result in assay [1] and in assay [2] was “inactive” in each case.

On to `CC(C)(O)/C=C/CC(C)(O)C1C(O)CC2(C)C3CCC4C(C)(C)C(=O)CCC4(C)C3CCC12C` (stereo not drawn), for which the Potency entry in assay [2] was “inactive”.

On to `CCC1=CC2CN(C1)Cc1c([nH]c3ccccc13)[C@@](C(=O)OC)(c1cc3c(cc1OC)N(C)[C@H]1[C@@](O)(C(=O)OC)[C@H](OC(C)=O)[C@]4(CC)C=CCN5CC[C@]31[C@@H]54)C2` (stereo partly drawn), for which the Potency result in assay [1] and in assay [2] was “inactive” each time.

As for `O=S(=O)(NC1CCC(c2cc(F)ccc2F)(S(=O)(=O)c2ccc(Cl)cc2)CC1)C(F)(F)F` (stereo not drawn), the Potency in assay [2] was 12.6 µM (active).

As for `CC(=O)O[C@@H]1[C@@H](OC(=O)/C=C/c2ccccc2)[C@@H](OC(C)=O)[C@H](O[C@H]2[C@@H]3C=CO[C@@H](O[C@@H]4O[C@H](CO)[C@@H](O)[C@H](O)[C@H]4O)[C@@H]3[C@@]3(CO)O[C@@H]23)O[C@H]1C`, the Potency result in assay [1] and in assay [2] was “inactive” throughout.

Take `CN1CCN(C(=O)c2ccc3cc(CCNc4ncnc5ccc(C#N)cc45)ccc3c2)CC1`: the Potency entry in assay [2] is “inactive”.

Turning to `CN(C)C/C=C/C(=O)Nc1cccc(C(=O)Nc2cccc(Nc3ncc(Cl)c(-c4c[nH]c5ccccc45)n3)c2)c1`, the Potency result in assay [2] was “inactive”.

`COC(=O)CCC(=O)OC[C@]1(C)CCC[C@@]2(C)C3CC[C@]4(C)C=CC3(CCC12)C4` (stereo partly drawn): the Potency result in assay [1] and in assay [3] was “inactive” each time.

For the molecule `Cc1cc(-c2cc(O)ccc2Cl)cc2nnc(Nc3ccc(OCCN4CCCC4)cc3)nc12`, in assay [2], the Potency entry was “inactive”.

As for `C[C@@H](O)[C@H](NC(=O)c1ccc(C#Cc2ccc(CN3CCOCC3)cc2)cc1)C(=O)NO`, the Potency entry in assay [2] is “inactive”.

Consider `Cc1cc(Nc2ccc(NC(=O)c3ccc(Nc4ccnc5ccccc45)cc3)cc2)nc(N)n1`, for which the Potency result in assay [2] is “inactive”.

As to `COc1cc(Br)c(Nc2nc(-c3c(C)nc4ncccn34)cs2)c(Br)c1`, the Potency result in assay [2] was “inactive”.

`C=CC(C)(C)c1[nH]c2cc3c(cc2c1CC1NC(=O)C2=CCCN2C1=O)C=CC(C)(C)O3` (stereo not drawn): the Potency entry in assay [1] and in assay [2] was “inactive” in each case.

Regarding `CCC(COC)n1nnc2c(Nc3ccc(OC)cc3C)nc(C)cc21` (stereo not drawn), the Potency result in assay [1] and in assay [2] was “inactive” throughout.

With `O=C1CSc2ccccc2N1Cc1cccc(C(F)(F)F)c1`, the Potency entry in assay [1] and in assay [2] was “inactive” each time.

`CC1(C)CCCC2(C)C1CC=C1C(=O)OC(O)C12O` (stereo not drawn): the Potency result in assay [2] is “inactive”.

For `C/C=C/C1=CC2=C(CO1)C(=O)C(C)(O)C(OC(=O)c1c(C)cc(OC)cc1O)C2` (stereo not drawn), in assay [3], the Potency entry is “inactive”.
